An excerpt weighted towards active compounds, which were near 2.6% of everything screened.
AI-2 QS modul: Vibrio harveyi AI-2 quorum sensing modulation | Vibrio harveyi JMH597 AI-2 luminescence/OD600 ratio, 9 h; stronger effect = lower value; strain lacks LuxN and CqsS sensors; 0 = neutral-control median | activity change, % at 7.5 µM | hit rate 0.4% among 300,000; in the data active = activity change below about -75%, passing the limit was not always enough; inconclusive = no clear call, values can overlap the other calls;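 note: luminescence divided by OD600 gain over 9 h not by final OD600 alone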
ABCB6 inh MLPCN: human ABCB6 transporter inhibition; Q9NP58; K562-ABCB6 porphyrin accumulation, flow cytometry, 1 h; stronger effect = lower value; fluorescence ratio to DMSO, % at 10 µM; hit rate 0.19% among 360,000;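 active = fluorescence ratio to DMSO below 75%, the collection mean minus 3 SD; inconclusive = too few cells collected in the well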;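 note: signal is porphyrin accumulated inside mitochondria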
eIF4H inh: inhibitors of RNA binding by human eIF4H; eIF4H fluorescence polarization binding assay; inhibition, % at 35 µM; hit rate 0.94% among 290,000; AID 2012;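 note: calls also rest on retests at 20 µM and on dose response follow-up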
PABP1 MLLE inh: blocks PAM2 peptide binding to the PABP1 MLLE domain | GST-MLLE / FITC-PAM2 fluorescence polarization | hit rate 0.36% among 360,000 | P11940 | inhibition, % at 20 µM; in the data active = inhibition above about 35%, passing the limit was not always enough
Target sequence (P11940 whole entry, looked up, the tested form may be a part): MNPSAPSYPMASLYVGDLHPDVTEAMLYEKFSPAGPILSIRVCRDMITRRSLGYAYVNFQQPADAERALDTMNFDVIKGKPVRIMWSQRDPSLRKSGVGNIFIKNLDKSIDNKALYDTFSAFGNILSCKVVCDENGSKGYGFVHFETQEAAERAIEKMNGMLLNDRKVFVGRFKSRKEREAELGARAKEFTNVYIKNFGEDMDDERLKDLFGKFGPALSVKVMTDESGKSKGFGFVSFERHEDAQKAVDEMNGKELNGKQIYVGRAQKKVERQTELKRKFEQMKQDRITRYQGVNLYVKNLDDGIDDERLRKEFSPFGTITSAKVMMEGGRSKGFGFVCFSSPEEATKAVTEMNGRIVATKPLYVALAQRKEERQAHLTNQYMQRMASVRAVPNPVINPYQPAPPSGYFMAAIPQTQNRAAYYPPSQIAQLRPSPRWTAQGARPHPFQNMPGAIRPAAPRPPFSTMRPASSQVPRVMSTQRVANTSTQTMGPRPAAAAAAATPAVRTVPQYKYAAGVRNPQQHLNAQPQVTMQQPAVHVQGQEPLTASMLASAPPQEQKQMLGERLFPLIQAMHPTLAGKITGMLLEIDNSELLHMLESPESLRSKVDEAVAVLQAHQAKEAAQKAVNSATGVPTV
PABP FP inh: blocks human PABP binding to poly(A) RNA; P11940; fluorescence polarization; calls only at 35 µM; hit rate 1% among 290,000; AID 2014;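 note: calls also rest on retests at 20 µM and on dose response follow-up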
PHOSPHO1 block: PHOSPHO1 (human) inhibition; Q8TCT1; recombinant PHOSPHO1, absorbance phosphatase assay; inhibition, % at 13.3 µM; hit rate 1.1% among 290,000; AID 1565; in the data active = inhibition above about 60%
Hits are given with their value. Unless noted, the rule behind the calls is not given here.

`COc1ccc(/C=N\Nc2ccccn2)c(OC)c1` gave AI-2 QS modul inactive, ABCB6 inh MLPCN inactive, eIF4H inh inactive, PABP1 MLLE inh inactive, PABP FP inh inactive and PHOSPHO1 block inactive.
For O=C(CC(SCc1ccco1)c1ccc(O)cc1)c1cccs1 (stereo not given) the results were AI-2 QS modul inactive, ABCB6 inh MLPCN inactive, eIF4H inh inactive, PABP1 MLLE inh inactive, PABP FP inh inactive and PHOSPHO1 block inactive.
Screening Cn1c(NCc2cccnc2)nc2cc(-c3cccc(C(=O)NCCO)c3)sc2c1=O returned ABCB6 inh MLPCN inactive and PABP1 MLLE inh inactive.
Screening CC1=Nn2c(nnc2-c2ccccc2Cl)SC1 returned AI-2 QS modul inactive, ABCB6 inh MLPCN inactive, eIF4H inh inactive, PABP1 MLLE inh inactive, PABP FP inh inactive and PHOSPHO1 block 74.
CCOC(=O)c1ccc2c(c1)nc(SC/C(O)=C(\C#N)c1nc3ccccc3[nH]1)n2CC was read as AI-2 QS modul inactive, ABCB6 inh MLPCN inactive, eIF4H inh inactive, PABP1 MLLE inh inactive, PABP FP inh inactive and PHOSPHO1 block 87.7.
O=C(CCS(=O)(=O)c1ccc(Br)cc1)NCCC1=CCCCC1 was read as AI-2 QS modul inactive, ABCB6 inh MLPCN inactive, eIF4H inh 64.4, PABP1 MLLE inh inactive, PABP FP inh inactive and PHOSPHO1 block inactive.
Cc1ccc(C(=O)Cn2nnc(-c3ccccc3)n2)cc1 was read as AI-2 QS modul -92, ABCB6 inh MLPCN inactive, eIF4H inh inactive, PABP1 MLLE inh inactive, PABP FP inh inactive and PHOSPHO1 block inactive.
Screening O=C(Cc1ccc(S(=O)(=O)N2CCOCC2)s1)Nc1ccc2c(c1)CCC2 returned AI-2 QS modul inactive, ABCB6 inh MLPCN inactive, eIF4H inh inactive, PABP1 MLLE inh inactive, PABP FP inh inactive and PHOSPHO1 block inactive.
O=C(O)c1ccc(CSc2nc3ccccc3o2)cc1 was read as AI-2 QS modul inactive, ABCB6 inh MLPCN inactive, eIF4H inh inactive, PABP1 MLLE inh inactive, PABP FP inh inactive and PHOSPHO1 block inactive.
`CC(C)CC1NC(=O)c2cccnc2-n2c1nc1cc(F)ccc1c2=O` (stereo not given) gave ABCB6 inh MLPCN inactive and PABP1 MLLE inh inactive.
Screening O=C(CC1Sc2ncnn2C1=O)Nc1ccccc1 (stereo not given) returned AI-2 QS modul inactive, ABCB6 inh MLPCN inactive, eIF4H inh inactive, PABP1 MLLE inh inactive, PABP FP inh inactive and PHOSPHO1 block 94.
`O=c1cc(CN2CCCc3ccccc32)nc2sccn12` gave AI-2 QS modul inactive, ABCB6 inh MLPCN inactive, eIF4H inh 94, PABP1 MLLE inh inactive, PABP FP inh inactive and PHOSPHO1 block inactive.
Cn1cnc(S(=O)(=O)NCc2ccccc2)c1 was read as AI-2 QS modul inactive, ABCB6 inh MLPCN inactive, eIF4H inh inactive, PABP1 MLLE inh inactive, PABP FP inh inactive and PHOSPHO1 block inactive.
For COC(=O)C1C(=O)N2CCCSC2=C(C#N)C1c1cccs1 (stereo not given) the results were AI-2 QS modul inactive, ABCB6 inh MLPCN inactive, eIF4H inh inactive, PABP1 MLLE inh inactive, PABP FP inh inactive and PHOSPHO1 block inactive.
Cc1ccc(Nc2nc(N)[nH]c(=O)c2N=O)cc1 was read as AI-2 QS modul inactive, ABCB6 inh MLPCN inactive, eIF4H inh inconclusive, PABP1 MLLE inh inactive, PABP FP inh active and PHOSPHO1 block inactive.
CC(C)NC(=O)C1(C)CCN1C(=O)c1ccc(F)c(Cl)c1 (stereo not given) was read as ABCB6 inh MLPCN inactive and PABP1 MLLE inh inactive.
For CC[N+](CC)=N/N=C1\C=CC[N+]([O-])=C1 the results were ABCB6 inh MLPCN inactive.
COc1cc(NC(C)CCCNC(C)C)c2ncccc2c1OC (stereo not given) was read as ABCB6 inh MLPCN inactive and PABP1 MLLE inh 44.
Screening COCCCNc1nc2c(c(=O)[nH]c(=O)n2C)n1CC(O)COc1ccccc1 (stereo not given) returned AI-2 QS modul inactive, ABCB6 inh MLPCN inactive, eIF4H inh inactive, PABP1 MLLE inh inactive, PABP FP inh inactive and PHOSPHO1 block 92.
For O=C(O)CSc1ncccn1 the results were AI-2 QS modul inactive, ABCB6 inh MLPCN inactive, eIF4H inh inactive, PABP1 MLLE inh inactive, PABP FP inh inactive and PHOSPHO1 block inactive.
`CC1(C(=O)Nc2ccc3ccccc3c2)CCC(=O)N1C1CC1` (stereo not given) gave ABCB6 inh MLPCN inactive and PABP1 MLLE inh inactive.

From PubChem BioAssay
